Source: PubChem BioAssay (National Center for Advancing Translational Sciences (NCATS))
Vaccinia Venus = inhibitors of vaccinia virus (Venus reporter). Vaccinia virus Venus reporter expression, fluorescence. Potency, µM (series often up to 36.5 µM), inactives show at the top dose activity change, negative = inhibition, usual class: inhibitors. 330,000 compounds, 0.46% hits. AID 720580; calls by dose curve; tested in A549 cells; also: potency is read from the fitted curve at half-maximal effect; nearly all actives have a fitted effect of over 30% in size
HCV inh = HCV inhibition. Huh7.5.1 HCVcc-Cre infection, luciferase reporter, 44 h. Potency, µM (top dose mostly 41.8 µM), without a hit: top-dose activity change, negative = inhibition, usual class: inhibitors. 340,000 compounds, 3.4% hits. AID 651820; active = well fitted inhibition curve with a large enough effect; inconclusive = small, poorly fitted or top-dose-only effect, or another doubt; inactive = no such curve, though single readings can be large or run the other way; also: potency is read from the fitted curve at half-maximal effect
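Compounds are dispensed onto cells plated 4 h earlier at 1,000 per well, with HCVcc-Cre virus (about 0.5 moi) added next. Following 44 h of culture, luminescent signal is measured for 15 sec after 15 min with substrate at room temperature.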
HCMV antiviral = inhibitors of human cytomegalovirus; HFF cells, HCMV-luciferase reporter, 72 h; stronger effect = lower value; activity change, negative = inhibition, % at 57.5 µM; 410,000 compounds, 4.5% hits; AID 1259415; in the data active = activity change below about -60%; inconclusive = no clear call, values can overlap the other calls; inactive = above about -39%
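Cell-based, HFFs, 1000 cells/well, 16 h 37C; cpds in DMSO + HCMV-luc, MOI 1 PFU/cell; 72 h 37C; OneGlo luminescence after 5 min RT; norm. to buffer vs Salinomycin 10uM.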
Marburg entry inh = blocks Marburg virus binding to or entry into cells | Marburg virus pseudotyped entry inhibition, cell reporter | Potency, µM (highest dose often 37.8 µM), for inactives: top-dose activity change, negative = inhibition, most hits filed as inhibitors | 300,000 compounds, 1.8% hits | AID 540276; calls by dose curve; tested in HEK293 cells; also: potency is read from the fitted curve at half-maximal effect
Lassa entry inh = blocks Lassa virus binding to or entry into cells. Potency, µM (titrated, usually from 37.9 µM), for inactives: at the top dose activity change, negative = inhibition, usual class: inhibitors. 300,000 compounds, 1.2% hits. AID 540256. Lassa virus pseudotype entry inhibition, cell reporter; calls by dose curve; tested in HEK293 cells; also: potency is read from the fitted curve at half-maximal effect; nearly all actives have a fitted effect of over 50% in size
Vaccinia mCherry = inhibitors of vaccinia virus infection (mCherry reporter signal). 310,000 compounds, 0.63% hits. Potency, µM (doses to about 36.5 µM), for the others: top-dose activity change, negative = inhibition, hits mostly inhibitors. Vaccinia virus mCherry reporter infection, fluorescence. AID 720579; calls by dose curve; tested in A549 cells; also: potency is read from the fitted curve at half-maximal effect; nearly all actives have a fitted effect of over 35% in size
Numbers without * were called inactive; i = inactive; ? = inconclusive; · = no result shown; [ ] = dose if it differs, or a comment. In the library only some 7.8% were active in any assay of this set; here they are far more common. % is scaled to controls: 0 for no effect and ±100 for the full control effect.

SMILES | Vaccinia Venus | HCV inh | HCMV antiviral | Marburg entry inh | Lassa entry inh | Vaccinia mCherry
COc1ccccc1C(=O)NNC1=C(C(=O)C(F)(F)F)CCC1 | 7% | ? | -100* | ? | ? | -9%
CC(=O)N1c2ccc(S(=O)(=O)N3CCCC(C(=O)Nc4ccc(C)cc4)C3)cc2CC1C (stereo not given) | · | · | -33 | · | · | ·
CN(C)/C=C/C(=O)c1ccc(N2CCN(c3ncc(C(F)(F)F)cc3Cl)CC2)cc1 | -20% | ? | -108* | ? | ? | ·
COc1cc(Br)cc(/C=N/NC(=O)Cc2ccccc2)c1O | ? | 13µM* | -20 | -18% | 13µM* | ?
CC(C)NC(=O)CN1C(=O)CCn2nc(-c3cn(C)c4ccccc34)cc21 | 7% | · | 5 | · | 2%[46.1 µM] | -4%
Cc1ccc(N2CCn3c2nc2c3c(=O)n(C/C=C/c3ccccc3)c(=O)n2C)cc1C | -13% | · | 6 | · | -2%[46.1 µM] | -20%
O=C(NCCCN1CCCC1)C1CCN(C(=O)c2cc3sccc3n2Cc2ccc(F)cc2)CC1 | -22% | 25µM* | · | ? | 27% | -26%
COc1ccc(-c2oc3c(c2C#CC2(O)CCCCC2)C(OC)CCC3)cc1 (stereo not given) | -11% | · | 11 | · | · | -11%
COc1ccccc1NCCC(=O)OCC(=O)NC1CC1 | · | 1% | -83* | · | · | ·
CCOc1ccc(NC(=O)c2sc(-n3nc(C)c(Cc4ccc(Cl)cc4)c3C)nc2C)cc1 | -21% | · | -29 | 2%[46.1 µM] | 8%[46.1 µM] | -3%
Oc1cccc(Nc2nccc3[nH]c(-c4ccccc4)cc23)c1 | · | · | -7 | · | · | ·
COC(=O)C1=C(c2ccc(Cl)c(C(F)(F)F)c2)C[C@@H]2CC[C@H]1N2C(=O)N1CCOCC1 | ? | ? | ? | · | · | -11%
O=C(OCC(=O)N1CCCc2ccccc21)c1cnc(Cl)c(Cl)c1 | · | 5µM* | -4 | -7% | · | ·
O=C(CSC1=NCCS1)Nc1nc2c(s1)CCCC2 | · | ? | -73* | 24% | 24% | ·
COc1ccc(NC(=O)C2CCCN(S(=O)(=O)c3ccc4c(c3)CCCN4C(C)=O)C2)cc1Cl (stereo not given) | -2% | 2.5µM* | ? | -10%[46.1 µM] | ? | i
COc1cc(CN(C(=O)c2ccc(OC(C)C)cc2)c2ccccn2)cc(OC)c1OC | -20% | · | -30 | ? | -13%[46.1 µM] | -12%
COc1ccc(Nc2nc(Nc3ccc(OC)cc3OC)nc(N3CCOCC3)n2)c(OC)c1 | -15%[7.34 µM] | · | -24 | 1µM* | -18%[46.1 µM] | -9%[7.34 µM]
Cc1noc(C)c1COc1ccc(C(=O)NNC(=O)c2ccccc2O)cc1 | ? | -4% | -23 | ? | -23% | 3.5µM*
COc1ccccc1C1CN(CC(=O)N2CCC(C(O)c3ccccn3)CC2)Cc2ccccc2O1 (stereo not given) | -15% | · | · | · | · | -23%
C=CC[n+]1cccc2cccc(O)c21 | -10% | · | · | · | · | i
C=CCn1c(-c2cccc(OC)c2OC)n[nH]c1=S | -9% | ? | -70* | ? | -26% | -9%
C/C(=N\NC(=O)CN(c1ccccc1)S(=O)(=O)c1ccccc1[N+](=O)[O-])C(C)(C)C | -9% | 4% | -63* | ? | 8% | -6%
Cn1c(=O)[nH]c(=O)c2c1nc1n2CCN1c1ccccc1 | -15% | · | 10 | 3%[46.1 µM] | 4%[46.1 µM] | -16%
CCOC(=O)N1CCC(NC(=O)c2ccc3c(c2)N=C(CC)c2ccccc2S3)CC1 | -9%[7.34 µM] | 10µM* | ? | · | · | -17%[7.34 µM]
CCC(COC)Oc1cc(NCc2ccccc2)c2ncn(C(C)C)c2c1 (stereo not given) | ? | 11µM* | -13 | · | · | -12%
Cc1ccc(S(=O)(=O)Nc2cc(C(C)C)c(O)cc2C)cc1 | · | -24% | ? | -12% | 1% | ·
CC[N+](C)(C)c1ccc(/C=C/c2ccncc2)cc1 | i | · | · | · | · | 140%
CCCc1c(NC(=O)Nc2ccc(F)cc2)cnn1-c1ccc(Cl)cc1 | ? | 15% | -81* | ? | 5µM* | -15%
